Bioassay records deposited in PubChem by several laboratories.
The list is not random: actives were taken first. Their share in the collection is about 3.8%.
tim23-1 inh: inhibits growth of tim23-1 mutant yeast; S. cerevisiae tim23-1 growth, BacTiter-Glo luminescence, 24 h; actives 1.3% (n = 330,000); inhibition, % at 20 µM; AID 463212;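 active = growth inhibition of the mutant yeast at or above 50%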;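 note: temperature-sensitive mutant grown at 25 °C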
tim10-1 inh: inhibits growth of tim10-1 mutant yeast. S. cerevisiae tim10-1 ts strain growth, BacTiter-Glo, 24 h. inhibition, % at 20 µM. actives 2.2% (n = 330,000);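 active = inhibition of at least 40%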;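 note: mutant grown at 25 °C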
PfHsp90 set2: growth inhibition of yeast expressing Plasmodium Hsp90 | inhibition, % at 9.4 µM | actives 0.32% (n = 310,000) | S. cerevisiae expressing PfHsp90, BacTiter-Glo ATP, 48 h; yeast lacking PDR1 and PDR3 efflux regulators;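 active = every replicate shows inhibition above about 80%, whatever the replicate mean, limit read from the data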
TIM10 inh: growth inhibitors of TIM10 yeast strain | S. cerevisiae TIM10 strain growth, BacTiter-Glo luminescence, 24 h | inhibition, % at 10 µM | actives 1.4% (n = 330,000) | AID 463195;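 active = inhibition of 40% or more at the single tested concentration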;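 note: wild-type TIM10 isogenic control strain grown at permissive 25 °C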
Beta2AR agonist: agonists of human beta-2 adrenergic receptor inducing internalization; AID 504454; P07550; response, % (test concentration not listed); actives 0.43% (n = 340,000); Am2.2-beta2AR cells, FAP receptor internalization, flow cytometry;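 active = response above a set limit, near 3 SD of response in nonfluorescent compounds, cut at about 42% in these data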
Target sequence (P07550 whole entry, looked up): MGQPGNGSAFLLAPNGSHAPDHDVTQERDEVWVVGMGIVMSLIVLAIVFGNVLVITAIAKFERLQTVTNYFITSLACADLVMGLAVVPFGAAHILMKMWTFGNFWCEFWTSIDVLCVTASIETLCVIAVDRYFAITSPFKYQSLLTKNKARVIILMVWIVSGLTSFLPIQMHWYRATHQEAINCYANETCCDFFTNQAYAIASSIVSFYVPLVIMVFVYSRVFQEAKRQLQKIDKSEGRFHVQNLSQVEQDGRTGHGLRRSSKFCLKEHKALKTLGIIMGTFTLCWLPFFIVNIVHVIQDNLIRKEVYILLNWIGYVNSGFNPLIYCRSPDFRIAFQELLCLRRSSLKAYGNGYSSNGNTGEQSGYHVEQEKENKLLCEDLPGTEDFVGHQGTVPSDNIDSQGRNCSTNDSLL
Beta2AR ag CP1: activates human beta-2 adrenergic receptor; shares compounds with Beta2AR agonist; actives 25% (n = 1,100); Am2.2-beta2AR cells, FAP surface receptor, flow cytometry; active compounds read low; percent response (surface receptor), % at 10 µM;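 active = surface receptor percent response at or below 58%, roughly 3 SD from nonfluorescent compounds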
B2AR FAP counter: fluorescence artifact in beta-2AR agonist FAP counterscreen | shares compounds with Beta2AR agonist | Am2.2 cells, FAP fluorogen flow cytometry; active compounds read low | calls only at 10 µM | 1,100 tested, under 10 active | AID 588765;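 active = percent response below a set limit in fluorescence channel 1 and below 50% in channel 8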
Each line names hits and unclear results; the compound was inactive in the other large screens (follow-up assays come after a bar, where shown); ! = not confirmed by another sample.

CC(Sc1nc(C(F)(F)F)nc2ccccc12)C(=O)NC1CCCC1 (centres undefined)	none (no result: PfHsp90 set2)
CCOC(=O)C1(NC(=O)C2(N3C(=O)c4ccccc4C3=O)CCCC2)CCCC1	none (no result: tim23-1 inh, tim10-1 inh, PfHsp90 set2, TIM10 inh)
C=CCc1cc(Cl)ccc1OCCCNC(C)C	Beta2AR agonist 62.3 | Beta2AR ag CP1 inactive | B2AR FAP counter inactive
Cc1noc(C)c1COc1ccccc1C(=O)N1CCN(S(=O)(=O)c2ccccc2Br)CC1	Beta2AR agonist 70.9 (no result: tim23-1 inh, tim10-1 inh, TIM10 inh) | Beta2AR ag CP1 inactive | B2AR FAP counter inactive
CN(C(=O)c1ccc(NC(=O)Cc2cccc(NC(=O)C3CCN(C(=O)C4CC4)CC3)c2)cc1)C1CCCC1	none (no result: PfHsp90 set2) | Beta2AR ag CP1 inactive | B2AR FAP counter inactive
Cc1ccc2c(c1)C(=O)C(=O)N2CCCOc1ccccc1C	Beta2AR agonist 42 | Beta2AR ag CP1 inactive | B2AR FAP counter inactive
COc1ccccc1-c1cccc([C@@H]2C[C@H]3[C@H](CON3C)CN2C(=O)C(C)(C)C)c1	none (no result: tim23-1 inh, tim10-1 inh, TIM10 inh)
Cc1ccc(CS(=O)(=O)c2nc3c(c(N(C)C)n2)CCCC3)cc1	Beta2AR agonist 73.0 | Beta2AR ag CP1 27.0 | B2AR FAP counter inactive
O=C(CN1CCN(Cc2ccccc2)CC1)Nc1ccc(N2CCOCC2)cc1	Beta2AR agonist 50 | Beta2AR ag CP1 inactive | B2AR FAP counter inactive
COc1ccc(NS(=O)(=O)c2cc(NC(=O)C(CC(C)C)NC(N)=O)ccc2N2CCOCC2)cc1 (centres undefined)	none (no result: tim23-1 inh, tim10-1 inh, TIM10 inh)
COc1ccc(-n2c(C)nc3cc(C(=O)NCc4ccc5c(c4)OCO5)ccc32)cc1	none
O=C(c1ccco1)N1CCN=C1SCc1cccnc1	none
Oc1ccccc1-c1cc(-c2ccco2)[nH]n1	none
CN(C(=O)c1ccc(NC(=O)Cc2cccc(NC(=O)C3CCN(C(=O)C4CCC4)CC3)c2)cc1)C1CCCC1	none | Beta2AR ag CP1 inactive | B2AR FAP counter inactive
C/C(=N\O)c1ccc(Cl)cc1Cl	none
COc1ccc(C2c3cc(OC)c(OC)cc3CC3C(=O)OCC32)cc1OC (centres undefined)	none (no result: tim23-1 inh, tim10-1 inh, TIM10 inh)
COc1ccc(C2/C=C\CN(Cc3ccc(N(C)C)cc3)CC(=O)N2Cc2ccc(F)cc2)cc1 (centres undefined)	Beta2AR agonist 97.4 | Beta2AR ag CP1 27.1 | B2AR FAP counter inactive
C[C@H](CO)N1C[C@H](C)[C@@H](CN(C)Cc2ccc(-c3ccccc3)cc2)Oc2c(NC(=O)Nc3ccc4c(c3)OCO4)cccc2C1=O	none
CC(C)(C)c1ccc(C(=O)NC(=O)COC(=O)c2ccc(Br)o2)cc1	none
Cc1ccc(NC(=O)C(c2ccccc2)c2ccccc2)c(O)c1	Beta2AR agonist 48 | Beta2AR ag CP1 inactive | B2AR FAP counter inactive
CSc1ccc(C(=O)C2CCCN(Cc3cccn3-c3cccnc3)C2)cc1 (centres undefined)	Beta2AR agonist 70 | Beta2AR ag CP1 19 | B2AR FAP counter inactive
CC(=O)c1cccc(OCC(O)CNCC2COc3ccccc3O2)c1 (centres undefined)	none
Cc1csc(NC(=O)CCc2c(C)nc3cc(-c4ccc(Cl)cc4)nn3c2C)n1	Beta2AR agonist 63.4 | Beta2AR ag CP1 inactive | B2AR FAP counter inactive
NC(=O)c1ccccc1OCc1nnc(-c2ccccc2Br)o1	none | Beta2AR ag CP1 inactive | B2AR FAP counter inactive
CN(C(=O)c1cccc(NC(=O)Cc2cccc(NC(=O)C3CCN(C(=O)c4ccccc4)CC3)c2)c1)C1CC1	none (no result: tim23-1 inh, tim10-1 inh, TIM10 inh)
COc1ccc(C2/C=C\CN(C(=O)c3ccccc3)CC(=O)N2Cc2ccc(F)cc2)cc1 (centres undefined)	none | Beta2AR ag CP1 inactive | B2AR FAP counter inactive
Cc1cc(C)cc(NC(=O)C(OC(=O)c2sccc2C)c2ccccc2)c1 (centres undefined)	Beta2AR agonist 64 | Beta2AR ag CP1 inactive | B2AR FAP counter inactive
O=C(O)CC1CCC1CC(=O)O (centres undefined)	none (no result: tim23-1 inh, tim10-1 inh, TIM10 inh)
CCc1ccc(CN2CCC(Oc3ccc(C(=O)N4CCCC4)cc3)CC2)cc1	Beta2AR agonist 82.0 | Beta2AR ag CP1 9.0 | B2AR FAP counter inactive
CCOCCn1c(N2CCCC2)nc2c1c(=O)[nH]c(=O)n2C	none
CCCc1cc(-c2nc(-c3ccc(Br)cc3)cs2)ccn1	none
Cc1ccnc2nc(C(=O)OCC(=O)N(Cc3ccccc3)C(C)C)nn12	none
O=C1CC(=O)Nc2cc(S(=O)(=O)N3CCN(c4ccc([N+](=O)[O-])cc4)CC3)ccc2N1	none
CN1/C(=C\C(=O)c2ccccc2Cl)c2ccccc2CC1(C)C	none
COc1ccc(S(=O)(=O)N(C)CC(=O)N2CCN(c3ccccc3)CC2)cc1	none | Beta2AR ag CP1 inactive | B2AR FAP counter inactive
O=C(c1ccc(OC2CCN(Cc3ccc(F)cc3)CC2)cc1)N1CCCC1	Beta2AR agonist 43.1 | Beta2AR ag CP1 45.7 | B2AR FAP counter inactive
O=S(=O)(c1ccc(Oc2ncnc3scc(-c4ccccc4)c23)cc1)N1CCOCC1	none
CN(c1ccccc1)c1ccc(/C=N/NC(=O)CC#N)cc1	none | Beta2AR ag CP1 inactive | B2AR FAP counter inactive
O=C(Nc1ccc(S(=O)(=O)Nc2nccs2)cc1)c1cccc(N2C(=O)c3ccccc3C2=O)c1	none | Beta2AR ag CP1 inactive | B2AR FAP counter inactive
CN(Cc1ccccc1)C(=O)c1cccc(NC(=O)Cc2ccc(NC(=O)C3CCCN(C(=O)C4CCCCC4)C3)cc2)c1 (centres undefined)	none (no result: tim23-1 inh, tim10-1 inh, TIM10 inh)
COc1cccc(C(c2nnnn2Cc2ccco2)N2CCN(Cc3ccccc3)CC2)c1OC (centres undefined)	none
COc1ccccc1-c1csc(-n2ncc(C#N)c2N)n1	Beta2AR agonist 83.6 | Beta2AR ag CP1 inactive | B2AR FAP counter inactive
COc1ccc(S(=O)(=O)N(C)CC(=O)N2CCN(c3ccc(F)cc3)CC2)cc1OC	none (no result: PfHsp90 set2) | Beta2AR ag CP1 5.1! | B2AR FAP counter inactive
O=C(CN1C(=O)CCC1=O)Nc1nc(-c2nc3ccccc3s2)cs1	Beta2AR agonist 103 | Beta2AR ag CP1 9.2 | B2AR FAP counter inactive
CCC(C)n1c(SCC(=O)Nc2cc(C)on2)nc2ccccc2c1=O (centres undefined)	none
c1ccc(CCNc2ccc3c(c2)Cc2ccccc2-3)nc1	none (no result: tim23-1 inh, tim10-1 inh, TIM10 inh)
CC(C(=O)C12CC3CC(CC(C3)C1)C2)N1CCOCC1 (centres undefined)	none
CCCN(CCC)S(=O)(=O)c1ccc(Cl)c([N+](=O)[O-])c1	Beta2AR agonist 43.6 | Beta2AR ag CP1 inactive | B2AR FAP counter inactive
CCc1ccc(CN2CCC(Oc3ccc(C(=O)N4CCCCC4)cc3)CC2)cc1	Beta2AR agonist 67.4 | Beta2AR ag CP1 40.0 | B2AR FAP counter inactive
COc1ccc([C@H]2CC(=O)C=C(c3ccc4ncccc4c3)C2)cc1	none
CS(=O)(=O)Nc1ccc(C(=O)NCCSc2ccc(Cl)cc2)cc1	none
COc1ccc(CCNCC(O)COc2ccc(OC)cc2C(C)(C)C)cc1 (centres undefined)	Beta2AR agonist 45 | Beta2AR ag CP1 inactive | B2AR FAP counter inactive
